Measured values as given in ChEMBL document CHEMBL4513216, “Probing the Open Global Health Chemical Diversity Library for Multistage-Active Starting Points for Next-Generation Antimalarials” (ACS Infect Dis, 2020).
Screen size: about 68,000 compounds; about 2,700 (4%) showed an effect of 50% or more. What follows is part of a selection rich in strong results, with near analogues and random picks from the rest.

tested on: Plasmodium berghei; test: Screen against P. berghei liver stage (PbLuc), transformed with Luciferase, at 2uM; assay type: functional, HepG2; conditions: tested at 2 uM

**Q.** For `Cc1cc(C2CCCN(Cc3cccnc3)C2)n[nH]1` (stereo unspecified), which INHIBITION is on record?
**A.** The INHIBITION was 30.82%.

**Q.** With `COc1ccccc1OCC(=O)NCC(O)(c1ccccc1)C1CC1` (stereo unspecified) as the molecule, how does the INHIBITION read?
**A.** The INHIBITION was 22.75%.

**Q.** How did the INHIBITION turn out when `CCOCCCNC(=O)c1nc2c(s1)CCCN2c1ccc(C)nn1` was run?
**A.** The INHIBITION was -14.63%.

**Q.** With `CC(=O)N1N=C(c2ccco2)OC1C(=O)NCCc1ccc(O)cc1` (stereo unspecified) as the molecule, how does the INHIBITION read?
**A.** Its INHIBITION is 20.42%.

**Q.** With `O=S(=O)(C1CC1)N1C[C@H]2CCC[C@@]2(COc2ccccn2)C1` as the molecule, how does the INHIBITION read?
**A.** The INHIBITION was -3.87%.

**Q.** With `CNC(=O)c1csc(-c2ccoc2)n1` as the molecule, how does the INHIBITION read?
**A.** Its INHIBITION is 52.3%.

**Q.** `CCc1[nH]ncc1C(=O)N1CCCC(n2nc(C)cc2C)C1` (stereo unspecified) was tested. Which INHIBITION did it give?
**A.** The INHIBITION was 12.75%.

**Q.** With `c1ccc(-c2nc(CCNC3CCOC4(CCOCC4)C3)no2)cc1` (stereo unspecified) as the molecule, how does the INHIBITION read?
**A.** The INHIBITION was 58.53%.

**Q.** Which INHIBITION does the source give for `N#CCC(=O)NCc1nnc2n1CCN(Cc1ccco1)C2` here?
**A.** Its INHIBITION is -4.53%.

**Q.** Which INHIBITION does the source give for `O=S(=O)(c1ccccc1F)N1CCCCC1c1cc[nH]n1` (stereo unspecified) here?
**A.** Its INHIBITION is -16.62%.

**Q.** How did the INHIBITION turn out when `CC(=O)NC[C@H]1C[C@@H]2CCN1C[C@@H]2c1cc(-c2cccs2)nn1C` was run?
**A.** The INHIBITION was 35.89%.

**Q.** With `CN(CCOc1ccc(C#N)cc1)CC1CCS(=O)(=O)C1` (stereo unspecified) as the molecule, how does the INHIBITION read?
**A.** Its INHIBITION is 14.59%.

**Q.** `Cc1nn(C)c(C)c1C1CCCN1c1ncnc2[nH]ccc12` (stereo unspecified) was tested. Which INHIBITION did it give?
**A.** The INHIBITION was -41.8%.

**Q.** For `CC1(C(N)=O)CCCN(c2cnccn2)C1` (stereo unspecified), which INHIBITION is on record?
**A.** The INHIBITION was -4.8%.

**Q.** With `COc1cccc2c1ccn2CCNC(=O)CC(C)C` as the molecule, how does the INHIBITION read?
**A.** The INHIBITION was -55.67%.

**Q.** With `Cc1noc(C)c1CS(=O)(=O)CC(=O)NCCc1cccs1` as the molecule, how does the INHIBITION read?
**A.** The INHIBITION was -49.96%.

**Q.** With `CC(C)(CO)CCCNC(=O)NC1(c2ccccc2F)CC1` as the molecule, how does the INHIBITION read?
**A.** Its INHIBITION is -3.66%.

**Q.** Which INHIBITION does the source give for `O=S(=O)(c1cccs1)N1CC[C@H]2[C@H]1CCN2c1ncccn1` here?
**A.** Its INHIBITION is 56.76%.

**Q.** With `CCn1ncc2c1CCCC2NCc1ccc(OC)c(C)c1` (stereo unspecified) as the molecule, how does the INHIBITION read?
**A.** Its INHIBITION is 27.55%.

**Q.** Which INHIBITION does the source give for `Cc1cc(C2CCCN2C(=O)Cn2c(C)cc(=O)c3ccccc32)on1` (stereo unspecified) here?
**A.** Its INHIBITION is 64.83%.

**Q.** With `Cc1ccc(-c2nc(CN3CCN(CC(=O)N(C)C)CC3)cs2)o1` as the molecule, how does the INHIBITION read?
**A.** Its INHIBITION is 4.18%.

**Q.** Which INHIBITION does the source give for `Cc1ccccc1NC(=O)N1CCN(Cc2noc(C3CC3)n2)CC1` here?
**A.** The INHIBITION was 71.93%.

**Q.** `CNC(=O)C1Cn2ccnc2C2(CCN(Cc3cccc(C)n3)CC2)O1` (stereo unspecified) was tested. Which INHIBITION did it give?
**A.** The INHIBITION was -15.95%.

**Q.** Which INHIBITION does the source give for `Cc1nccn1C1CCCN(C(=O)c2ccc3cc[nH]c3c2)C1` (stereo unspecified) here?
**A.** Its INHIBITION is 74.35%.

**Q.** Which INHIBITION does the source give for `CN(Cc1ccc(-n2cccn2)cc1)c1nc(N)nc2c1CCNCC2` here?
**A.** The INHIBITION was 18.01%.

**Q.** How did the INHIBITION turn out when `Cc1cc(C(=O)N(C)Cc2cccs2)nc(N2CCCCC2)n1` was run?
**A.** The INHIBITION was -14.24%.

**Q.** `Cc1noc(C)c1CN1CC[C@H]2OCC[C@@H](C(=O)N3CCCO3)[C@@H]2C1` was tested. Which INHIBITION did it give?
**A.** The INHIBITION was -13.8%.

**Q.** Which INHIBITION does the source give for `CS(=O)(=O)CCC(=O)NC1(c2cccc(C(F)(F)F)c2)CCC1` here?
**A.** Its INHIBITION is 61%.

**Q.** Which INHIBITION does the source give for `Cc1ccc(-c2noc(C3CCN3C(=O)c3cc[nH]n3)n2)s1` (stereo unspecified) here?
**A.** Its INHIBITION is -24.35%.

**Q.** Which INHIBITION does the source give for `O=C(c1ccnnc1)N1CCC2(CCN(c3ccsc3)C2=O)C1` (stereo unspecified) here?
**A.** Its INHIBITION is -12.06%.

**Q.** For `COc1ccc(NC(=O)NCC(O)c2ccc(F)cc2F)c(OC)c1` (stereo unspecified), which INHIBITION is on record?
**A.** The INHIBITION was 47.72%.

**Q.** With `Cc1csc(CN2CCC(C(=O)O)(n3ccc(-c4ccco4)n3)CC2)n1` as the molecule, how does the INHIBITION read?
**A.** Its INHIBITION is -8.84%.

**Q.** Which INHIBITION does the source give for `CCc1ncc(C(=O)N2CCCN(C3CCCCC3)CC2)cn1` here?
**A.** Its INHIBITION is -35.1%.

**Q.** For `c1cnc(N2CCCC(NCc3ccc(-n4ccnc4)cc3)C2)nc1` (stereo unspecified), which INHIBITION is on record?
**A.** The INHIBITION was 1.91%.

**Q.** For `Cc1c(C(=O)N2CCN(C)[C@@H]3CS(=O)(=O)C[C@@H]32)[nH]c2ccc(F)cc12`, which INHIBITION is on record?
**A.** Its INHIBITION is 28.95%.

**Q.** With `Cc1oc(C(C)C)cc1C(=O)N1CCN(c2cnn(C)c(=O)c2)CC1` as the molecule, how does the INHIBITION read?
**A.** The INHIBITION was 86.36%.

**Q.** How did the INHIBITION turn out when `COc1ccc(COCC(O)CNC(=O)c2ccc(C)c(F)c2)cc1` (stereo unspecified) was run?
**A.** Its INHIBITION is -7.11%.

**Q.** How did the INHIBITION turn out when `COc1ccc(CCNCc2c(C)nn(C)c2N(C)C)cc1OC` was run?
**A.** The INHIBITION was 7.74%.

**Q.** `c1ccn2cc(CN3CCCC(c4ccn[nH]4)C3)nc2c1` (stereo unspecified) was tested. Which INHIBITION did it give?
**A.** The INHIBITION was 13.4%.

**Q.** `COc1ccccc1Oc1ncccc1CNC(=O)C1(C)CCCNC1` (stereo unspecified) was tested. Which INHIBITION did it give?
**A.** Its INHIBITION is 43.27%.

**Q.** How did the INHIBITION turn out when `CCN(Cc1ccncc1)C(=O)c1cn(CCCc2ccccc2)nn1` was run?
**A.** Its INHIBITION is 30.42%.

**Q.** Which INHIBITION does the source give for `COCc1nc2nc(O)c3c(n2n1)NC(=O)CC3c1ccc(SC)cc1` (stereo unspecified) here?
**A.** Its INHIBITION is -19.97%.

**Q.** Which INHIBITION does the source give for `CN(Cc1ccc(F)cc1)C(=O)CN1CCOC(Cn2cncn2)C1` (stereo unspecified) here?
**A.** Its INHIBITION is 2.08%.

**Q.** `NC(=O)CN1CCCN(C(=O)Cc2ccc(F)cc2)CC1` was tested. Which INHIBITION did it give?
**A.** The INHIBITION was 33.12%.

**Q.** Which INHIBITION does the source give for `O=C1NC2(CCN(Cc3ccc(F)cc3)CC2)CC1c1ccncc1` (stereo unspecified) here?
**A.** The INHIBITION was -26.22%.

**Q.** With `N#Cc1csc(CNCCOc2ccc(Cl)cn2)c1` as the molecule, how does the INHIBITION read?
**A.** The INHIBITION was 10.91%.

**Q.** For `O=C(NCCCO)Nc1cnc2cc(Cl)ccc2c1O`, which INHIBITION is on record?
**A.** The INHIBITION was 47.4%.

**Q.** For `Cc1nc(CN2C[C@@H](CN3CCOCC3)[C@@H](CO)C2)c2ccccn12`, which INHIBITION is on record?
**A.** Its INHIBITION is 25.81%.

**Q.** How did the INHIBITION turn out when `COCC1Cn2nnc(-c3cnn(C)c3)c2CN1Cc1ccoc1` (stereo unspecified) was run?
**A.** Its INHIBITION is 19.42%.

**Q.** With `CNc1nc2c(s1)C(c1ccccc1F)CC(=O)N2` (stereo unspecified) as the molecule, how does the INHIBITION read?
**A.** Its INHIBITION is -37.62%.

**Q.** How did the INHIBITION turn out when `COc1cccc2c1OCC(CNC(=O)Cc1cnccn1)C2` (stereo unspecified) was run?
**A.** The INHIBITION was -20.89%.

**Q.** With `COc1cc(C)nc(N2CCN(C(=O)CCc3cscn3)CC2)n1` as the molecule, how does the INHIBITION read?
**A.** The INHIBITION was -8.58%.

**Q.** For `Cn1cc(C2CCCN2C(=O)Cc2n[nH]c3ccccc23)cn1` (stereo unspecified), which INHIBITION is on record?
**A.** The INHIBITION was 63.95%.

**Q.** How did the INHIBITION turn out when `COCC(C)NC(=O)CCCn1cnc2ccccc2c1=O` (stereo unspecified) was run?
**A.** The INHIBITION was 51.36%.

**Q.** With `NC(=O)N1CCCC1COC(=O)c1cc(F)ccc1F` (stereo unspecified) as the molecule, how does the INHIBITION read?
**A.** The INHIBITION was 61.91%.

**Q.** How did the INHIBITION turn out when `Cc1cccc(CN2CC[C@@H]3[C@@H]2CCN3Cc2cccs2)n1` was run?
**A.** The INHIBITION was -18.6%.

**Q.** Which INHIBITION does the source give for `O=C(NC1CC1)[C@@H]1CCO[C@@H]2CCN(Cc3ccco3)C[C@H]21` here?
**A.** Its INHIBITION is 46.73%.

**Q.** Which INHIBITION does the source give for `CC(CNCC1(S(C)(=O)=O)CCOCC1)c1ccc(F)cc1` (stereo unspecified) here?
**A.** The INHIBITION was 29.28%.

**Q.** With `O=C(c1ccnnc1)N1C[C@@H](OCC2CCOCC2)[C@H]2OCCC[C@H]21` as the molecule, how does the INHIBITION read?
**A.** Its INHIBITION is 3.35%.

**Q.** With `COCCNC(=O)[C@H]1C[C@@H]2CCN(c3nncs3)C[C@H]2O1` as the molecule, how does the INHIBITION read?
**A.** Its INHIBITION is 21.08%.

**Q.** With `O=C1[C@@H]2CN(C3CCOCC3)C[C@H]2CCN1CC1CC1` as the molecule, how does the INHIBITION read?
**A.** Its INHIBITION is 27.65%.

**Q.** How did the INHIBITION turn out when `CC(C)c1nn(C)c(N(C)C)c1CNCc1ccc2c(c1)OCCO2` was run?
**A.** The INHIBITION was 66.2%.

**Q.** `Cc1cccc(-c2noc(CN3CC(n4cccn4)C3)n2)c1` was tested. Which INHIBITION did it give?
**A.** Its INHIBITION is -15.28%.

**Q.** With `Cc1nc(NCc2noc(C3CCCO3)n2)c2sccc2n1` (stereo unspecified) as the molecule, how does the INHIBITION read?
**A.** The INHIBITION was 61.69%.

**Q.** For `Nc1nc(NCCc2[nH]nc3c2CCCC3)cc(N2CCOCC2)n1`, which INHIBITION is on record?
**A.** The INHIBITION was 67.28%.

**Q.** How did the INHIBITION turn out when `Cc1nc(C2CCN(S(C)(=O)=O)CC2)nc2c1CCC(=O)N2CC(C)C` was run?
**A.** The INHIBITION was 0.12%.
